SMILES strings stand for the structures. Out of some 370,000 compounds screened, about 2,600 (0.7%) were called active.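 How the source made its calls: active means inhibition above a cutoff: mean of compounds within the control limits plus 3 SD of those (cut at about 17% in these data); inactive means the rest.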 This excerpt belongs to a sample that is enriched for actives.

Chain of Sialate O-acetylesterase (Homo sapiens) (Q9HAT2 whole entry, looked up): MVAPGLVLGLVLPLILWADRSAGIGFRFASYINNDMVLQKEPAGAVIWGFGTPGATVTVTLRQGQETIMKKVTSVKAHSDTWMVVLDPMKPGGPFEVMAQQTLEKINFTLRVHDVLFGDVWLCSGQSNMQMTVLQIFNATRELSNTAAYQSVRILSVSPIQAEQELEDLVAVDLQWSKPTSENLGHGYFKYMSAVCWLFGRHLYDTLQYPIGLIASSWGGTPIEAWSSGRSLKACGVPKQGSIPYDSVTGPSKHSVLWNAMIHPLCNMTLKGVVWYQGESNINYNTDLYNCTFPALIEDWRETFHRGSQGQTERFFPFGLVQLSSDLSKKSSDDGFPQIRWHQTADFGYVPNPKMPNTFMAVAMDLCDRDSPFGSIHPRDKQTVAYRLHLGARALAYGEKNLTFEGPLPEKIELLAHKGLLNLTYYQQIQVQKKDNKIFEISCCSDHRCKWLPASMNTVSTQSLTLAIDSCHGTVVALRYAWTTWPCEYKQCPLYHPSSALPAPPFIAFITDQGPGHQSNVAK

This assay has as its target Sialate O-acetylesterase (Homo sapiens) (UniProt Q9HAT2). As to the kind of experiment: human SIAE inhibitors, primary screen, biochemical, fluorescence polarization, FP-Rh probe, 1536-well HTS (AID 1053197).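 Further: 0% = plate median of compound wells and 100% = probe without SIAE protein.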 To be noted: SIAE FP-Rh probe binding, at 9.66 µM, active compounds read high. For orientation: Polarisation of emitted light reports the rotation of a fluorescent probe.
With `COC(=O)[C@]12C[C@H](CC(=O)NCC34CC5CC(CC(C5)C3)C4)C(=O)N(Cc3ccc(Cl)cc3Cl)C1=C[C@H](COCc1ccccc1)O[C@@H]2C`, the inhibition was -3.29% (inactive).

For the compound `COc1ccc(-c2ccc3nnc(SCC(=O)Nc4ccc(NC(C)=O)cc4)n3n2)cc1`, the inhibition was -23.3% (inactive).

`Cc1nc(-c2ccc(Cl)cc2)sc1C1(C)CC(c2ccc(Br)cc2)=NO1` (stereo not drawn): the inhibition is -4.52% (inactive).

With `Cc1nc2ccc(C(=O)N3CCSCC3)cc2s1`, the inhibition is 80.7% (active).

As for `CC(C)CCNC(=O)C1CCCN(S(=O)(=O)c2ccc(F)cc2)C1` (stereo not drawn), the inhibition is 23.3% (active).

With `O=C(CSc1nc2ccccc2s1)NN=Cc1ccc(O)cc1O`, the inhibition was 7.21% (inactive).

Consider `CC1CC(C)CN(C(=O)CSc2nnc(CSc3ncccn3)n2C)C1` (stereo not drawn), for which the inhibition is -4.27% (inactive).

Take `O=C(CSc1nc2sc3c(c2c(=O)n1-c1ccccc1)CCCC3)NN=Cc1ccc(OCc2ccccc2)cc1`: the inhibition was 8.02% (inactive).

Consider `O=C(CSc1nc2ccccc2s1)N=Nc1c(O)[nH]c2ccccc12`, for which the inhibition was -11.1% (inactive).

As to `O=C1CCCC(O)=C1N=Nc1ccc2ncsc2c1`, the inhibition is 4.95% (inactive).

Regarding `O=C1CCN(C(=S)NCCc2ccccc2)CC1`, the inhibition is 17.5% (active).

As for `Cc1ccc(C)c(NC(=O)NNC(=O)c2ccc3ccccc3c2O)c1`, the inhibition was 13.1% (inactive).

Regarding `Cc1cccc(C)c1NC(=O)COC(=O)c1c(C)nn(-c2ccccc2)c1C`, the inhibition is 2.02% (inactive).

With `Cc1ccc(-c2nnc(SCC(=O)Nc3ccc(Oc4ccccc4)cc3)n2Cc2ccco2)cc1`, the inhibition is -0.26% (inactive).

As to `COC(=O)[C@]12C[C@H](CC(=O)NCc3ccccc3)C(=O)N(Cc3ccccc3)C1=C[C@H](COCc1ccccc1)O[C@@H]2C`, the inhibition is -4.26% (inactive).

As for `Cc1cc(C(=O)NNC(=O)c2cccc(S(=O)(=O)N3CCOCC3)c2)c2ccccc2n1`, the inhibition is 0.67% (inactive).

As for `O=C(CSc1nnc(-c2ccccn2)n1-c1ccccc1)Nc1ccc2cn[nH]c2c1`, the inhibition was 1.79% (inactive).

`Cc1ccc(OCC(=O)Nc2ccc(-c3nnc(-c4ccco4)o3)cc2)cc1`: the inhibition is 32.9% (active).

As for `Nn1c(SCC(=O)Nc2cccc3ccccc23)nnc1-c1cc(-c2ccc(F)cc2)n[nH]1`, the inhibition is -0.5% (inactive).

As to `Cc1nc2ccc(S(=O)(=O)NC(C(=O)N3CCCCCC3)C(C)C)cc2s1` (stereo not drawn), the inhibition is -3.13% (inactive).

In the case of `COc1ccc([C@H]2OC(=O)C[C@H]2C(=O)N2CCN(c3ccccc3F)CC2)cc1OC`, the inhibition was -5.68% (inactive).

For the compound `CCC(=O)Nc1ccc2c(c1)C(=O)N(C)[C@@H]1CC[C@@H](CC(=O)NCCc3ccccc3)O[C@H]1CO2`, the inhibition is 1.28% (inactive).

In the case of `Cn1c(NN)nc2sc3c(c2c1=O)CCC3`, the inhibition was 41.8% (active).

As to `O=C(NCc1ccco1)/C(=C/c1cccc([N+](=O)[O-])c1)NC(=O)c1ccco1`, the inhibition is -7.3% (inactive).

For the compound `Cc1ccc(N=C2NC(=O)/C(=C/C=C/c3ccco3)S2)cc1C`, the inhibition is 27.6% (active).

On to `Cc1nc(CNc2ncnc3ccc(-c4ccc5c(c4)OCO5)cc23)cs1`, for which the inhibition was -10.9% (inactive).

Regarding `O=C(NC1CCN(Cc2ccccc2)CC1)c1cc(Br)c(Br)[nH]1`, the inhibition is -7.58% (inactive).

Consider `CC(=O)Nc1ccc(S(=O)(=O)Nc2ccc(N3CCCCC3)cc2)cc1`, for which the inhibition is 22.2% (active).

Take `CCC1C(=O)NCCN1C(=O)c1ccc2nc(Cc3ccc(OC)cc3)oc2c1` (stereo not drawn): the inhibition is -0.21% (inactive).

Take `COc1ccc(-c2cc(C(=O)NC(C(=O)O)C(C)C)c(C)o2)cc1OC` (stereo not drawn): the inhibition is -1.04% (inactive).

On to `Cc1ccc(/C=N/NC(=S)NC2CCCCC2)o1`, for which the inhibition is 8.46% (inactive).

In the case of `Cn1cccc1/C=N/NC(=O)CNc1cccc2ccccc12`, the inhibition was 18.6% (active).

`CCOc1cc(C(=O)O)ccc1OCCOc1ccccc1`: the inhibition is -4.46% (inactive).

As to `CC(C)(C)OC(=O)NCc1cc(F)ccc1/C=C/S(=O)(=O)NCCc1ccccc1`, the inhibition is -1.86% (inactive).

For the compound `CS(=O)(=O)N1CCN(C(=O)CSc2ccccc2)CC1`, the inhibition is -3.36% (inactive).

With `CC(C)/C=N/NC(=O)c1cc(Br)ccc1O`, the inhibition was 19.5% (active).

Take `O=c1[nH]n(-c2ccc([N+](=O)[O-])cc2)c(=O)c2ccccc12`: the inhibition is 31.2% (active).

`CC1CCCN(Cc2nc3c(c(=O)n(C)c(=O)n3C)n2CC(=O)c2ccccc2)C1` (stereo not drawn): the inhibition is 7.4% (inactive).

Consider `Cc1cc(C)cc(C(=O)NCC(=O)OCC(=O)N2CCCCC2)c1`, for which the inhibition is 2% (inactive).

`COc1ccc(CN2C(=O)N3Cc4cc(OC)ccc4C3CS2(=O)=O)cc1` (stereo not drawn): the inhibition is -3.42% (inactive).

With `CCN(CC)CCCC(C)n1c2nc(=O)[nH]c(=O)c-2nc2cc(Cl)ccc21` (stereo not drawn), the inhibition is 29.6% (active).

On to `Clc1ccc(-n2c(SC/C=C/c3ccccc3)nnc2-c2ccco2)cc1`, for which the inhibition is 6.61% (inactive).

With `Cc1ccc(C)c(NC(=O)CCS(=O)(=O)c2ccccc2)c1`, the inhibition is -0.04% (inactive).

Regarding `C=CCN1C(=O)[C@@H](CC(=O)NCCCOCCCC)[C@]2(C(=O)OCC)CCCCC/C=C/12`, the inhibition was -0.48% (inactive).

On to `COc1ccc(CSc2nnc(-c3cccc(C)c3)n2C)cc1`, for which the inhibition is 4.99% (inactive).

For `CCOC(=O)C1CCN(C(=O)C(C)(C)NC(=O)Nc2ccc(F)c(F)c2)CC1`, the inhibition is 0.69% (inactive).

As for `O=C(NN=C1CCC(=NNC(=O)c2cccnc2)CC1)c1cccnc1`, the inhibition was 20.1% (active).

For the compound `O=C(CCn1nnc2ccccc2c1=O)N[C@@H](Cc1c[nH]c2ccccc12)C(=O)O`, the inhibition is 2.35% (inactive).

In the case of `COCCNC(=O)c1cc2c(Br)ccc(Br)c2nc1N`, the inhibition is -3.42% (inactive).

Regarding `O=C(COc1ccc(Cl)cc1)NCCSc1ccccc1`, the inhibition was 0.9% (inactive).

As for `Cc1c(C(C)c2ccccc2O)[nH]c2ccccc12` (stereo not drawn), the inhibition is 3.42% (inactive).

For `Cc1ccccc1OCC(=O)NCC(=O)OCC(=O)c1ccc2ccccc2c1`, the inhibition was -1.57% (inactive).

Consider `Cc1[nH]c2ccccc2c1C(=O)CN1CC(C)CC(C)C1` (stereo not drawn), for which the inhibition was -1.61% (inactive).

In the case of `CSc1ccc(C=Nn2c(-c3ccc(F)cc3)n[nH]c2=S)cc1`, the inhibition is 2.39% (inactive).

Take `COCCCNC(=O)C[C@H]1C[C@@]2(C(=O)OC)C(=C[C@H](C(C)(C)C)O[C@@H]2C)N(Cc2ccc(Cl)cc2Cl)C1=O`: the inhibition was -5.63% (inactive).

Consider `Cn1c(CC(=O)Nc2ccc(F)cc2)nnc1SCC(=O)NC1CCCCC1`, for which the inhibition is 2.38% (inactive).

In the case of `Cc1ccccc1CN1CCCCC(NC(=O)Nc2ccccc2F)C1=O` (stereo not drawn), the inhibition is 1.41% (inactive).

On to `COc1ccc(C2OCC3(CO2)SC(=O)NC3=O)cc1OC` (stereo not drawn), for which the inhibition was 17.2% (active).

For orientation: inhibition means the change of the read-out against control, counted positive when it falls.

(Values after PubChem BioAssay AID1053197 (The Scripps Research Institute Molecular Screening Center, 2014).)
